Data published in PubChem BioAssay AID504847 (National Center for Advancing Translational Sciences (NCATS), 2011).
Out of some 400,000 compounds screened, about 3,700 (0.93%) were called active. Not shown: some 3% with an inconclusive outcome. Calls come from the whole dose curve; as a rule, active = well fitted inhibition curve with a large enough effect; inconclusive = small, poorly fitted or top-dose-only effect, or another doubt; inactive = no such curve, though single readings can be large or run the other way. For the sample, actives were picked, then their nearest neighbours and some compounds at random.

Biological target: Vitamin D3 receptor (Homo sapiens) (UniProt P11473)
Sequence (P11473 whole entry, looked up): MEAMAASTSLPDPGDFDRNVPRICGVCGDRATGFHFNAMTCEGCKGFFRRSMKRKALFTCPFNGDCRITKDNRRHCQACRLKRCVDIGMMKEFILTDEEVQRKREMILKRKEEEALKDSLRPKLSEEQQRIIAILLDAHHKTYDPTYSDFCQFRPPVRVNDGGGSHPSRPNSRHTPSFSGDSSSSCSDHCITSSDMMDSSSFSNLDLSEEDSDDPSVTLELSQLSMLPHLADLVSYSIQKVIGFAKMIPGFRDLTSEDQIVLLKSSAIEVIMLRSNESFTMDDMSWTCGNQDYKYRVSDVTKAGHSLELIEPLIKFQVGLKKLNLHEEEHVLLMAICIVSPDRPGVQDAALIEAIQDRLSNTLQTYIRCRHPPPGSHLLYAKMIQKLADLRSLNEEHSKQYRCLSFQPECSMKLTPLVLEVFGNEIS
Test: Inhibitors of the vitamin D receptor (VDR): qHTS
Settings: VDR-SRC2-3 peptide fluorescence polarization, 2 h; max response, negative = inhibition: hits give low values
In short: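 Signal is fluorescence polarization, reporting how far test compounds block the interaction of VDR with the SRC2-3 coregulator peptide after a 2 h room-temperature incubation.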
% is set by controls: 0 for no effect and ±100 for the full control effect; potency is the fitted concentration of half-maximal effect.

Structure (SMILES)	max response, negative = inhibition	Potency
CSc1ccccc1C(=O)NCc1ccccc1	10.4% (inactive)	–
CN(C)S(=O)(=O)N1CCN(c2ccc([N+](=O)[O-])cc2)CC1	-2.16% (inactive)	–
OC[C@@H]1O[C@H](n2cnc3c(SCc4ccccc4)ncnc32)[C@H](O)[C@H]1O	-14.3% (inactive)	–
Cc1oc2ncnc(N3CCOCC3)c2c1C(=O)NCCc1ccccc1	9.03% (inactive)	–
COc1ccc(CC(=O)NCCc2sc3nc(-c4ccc(OC)cc4)nn3c2C)cc1	5.32% (inactive)	–
COC(=O)c1nc(NC(=O)c2ccccc2)n[nH]1	-20% (inactive)	–
Cc1ccc(C(=O)Nc2c(C(=O)NC(C)(C)C)oc3ccccc23)cc1	12.7% (inactive)	–
O=C(Cn1c(=O)n(-c2ccc(F)cc2)c(=O)c2sc3ccccc3c21)NC1CCCC1	8.11% (inactive)	–
CCCCc1nnc(NC(=O)CSc2nc(C)cc(=O)[nH]2)s1	-6.96% (inactive)	–
CCC(Sc1nnc(-c2ccc(OC)cc2)c(-c2ccc(OC)cc2)n1)C(=O)NC1CCCCC1 (configuration not stated)	11.6% (inactive)	–
C#CCOc1ccccc1/C=C1/C(=O)ON=C1C	-13.5% (inactive)	–
O=C(O)[C@@H](S)[C@H](S)C(=O)O	–	17.8 µM (active)
Cc1ccc(C2c3[nH]c4ccccc4c3CCN2C(=O)c2cccc(C)c2)cc1 (configuration not stated)	4% (inactive)	–
CC(C)NC(=O)N1CC[C@@]2(CCCN(C(=O)c3ccco3)C2)C1	-6.63% (inactive)	–
O=c1[nH]c(SCc2cccc(F)c2)nc2ccccc12	-6.23% (inactive)	–
CCOC(=O)c1cccc(NS(=O)(=O)c2cc(-c3cnc(C)o3)ccc2OC)c1	1.33% (inactive)	–
Cc1nn(-c2ccc(N3CCCCC3)nn2)c(C)c1CCC(=O)NCc1ccc(F)cc1	11.6% (inactive)	–
C=CC(C1=CC(=O)C=CC1=O)c1ccc(O)cc1 (configuration not stated)	–	39.8 µM (active)
COc1cc(C(=S)NCc2ccccc2)cc(Br)c1O	–	50.1 µM (active)
CCOc1ccc(S(=O)(=O)Nc2ccc3oc4c(c3c2)CC(C)CC4)cc1 (configuration not stated)	-17.2% (inactive)	–
COc1ccccc1NC(=O)/C=C/C(N)=O	1.2% (inactive)	–
CC(=O)c1ccccc1NC(=O)C1CC(=O)N(c2ccc3c(c2)OCCO3)C1 (configuration not stated)	0.279% (inactive)	–
CCCCNC(=O)c1ccc2c(c1)NC(=O)C(C(C)C)N2 (configuration not stated)	-3.65% (inactive)	–

Structure (SMILES)	max response, negative = inhibition	Potency
O=C(Nc1cccc(Cl)c1)c1csnn1	-5.14% (inactive)	–
CCN(CC)CCNC(=O)Cn1ncc2c3ccccc3n(Cc3ccccc3C)c2c1=O	13.4% (inactive)	–
COc1cc2c(cc1OC)CC(=O)N(CCCN(C)C[C@H]1Cc3cc(OC)c(OC)cc31)CC2	7.93% (inactive)	–
CCCCc1nn(-c2ccccc2C(F)(F)F)c(=O)n1Cc1ccc(-c2ccccc2S(=O)(=O)NC(=O)c2sccc2C)cc1	–	44.7 µM (active)
CCCCC(=O)NC(c1ccc(OC)c(OC)c1)c1ccc2cccnc2c1O (configuration not stated)	6.08% (inactive)	–
Cc1ccc(Cn2c(C)nc3c(c2=O)c2nc4ccccc4nc2n3Cc2ccco2)cc1	–	56.2 µM (active)
CSc1nc(N(C)NC(=O)c2cccc(C)c2)c2ccccc2n1	6.12% (inactive)	–
C=CCOc1ccc(/C=N/NC(=O)C(C)Sc2ccccn2)cc1OCC (configuration not stated)	-3.04% (inactive)	–
COc1ccc(Cl)cc1NC(=O)c1sc2nc3c(cc2c1N)CN(C)CC3	-1.58% (inactive)	–
CC(C)(C)c1ccc(S(=O)(=O)Nc2ccc(O)c(Sc3nc4ccccc4s3)c2)cc1	-10.5% (inactive)	–
Cc1nc(-c2ccccc2)sc1C(=O)/C=C/c1ccccc1	–	79.4 µM (active)
Cc1cc(C)cc(NS(=O)(=O)c2cc3c(cc2C)NC(=O)CO3)c1	-6.49% (inactive)	–
COc1ccc(CCC(=O)NCc2ccc3c(c2)CCN3C(=O)c2ccc(F)cc2)cc1	1.51% (inactive)	–
O=S(=O)(c1ccccc1)c1nc(-c2ccc(Cl)cc2Cl)oc1N1CCCCC1	1.4% (inactive)	–
Cc1cc(-c2ccc(C)c(S(=O)(=O)N3c4ccccc4CC3C)c2)on1 (configuration not stated)	9.78% (inactive)	–
COC(=O)c1cc(NC(=O)CCc2c(C)nc3c4c(C)cc(C)nc4nn3c2C)cc(C(=O)OC)c1	-12% (inactive)	–
CCNc1ncc2ncc(=O)n(Cc3cccc(OC)c3)c2n1	–	50.1 µM (active)
Cc1ccc(C2CCN(C(=O)c3cnn(-c4ccccc4Cl)c3C3CCN(C(=O)OC(C)(C)C)CC3)C2)cc1 (configuration not stated)	14.7% (inactive)	–
Cc1ccc(O)c(NC(=O)CCS(=O)(=O)c2nc(-c3ccc4c(c3)OCO4)cc(C(F)(F)F)n2)c1	–	50.1 µM (active)
O=C(c1cc(-c2ccc(Cl)cc2)on1)N1CCN(c2ccccc2)CC1	0.117% (inactive)	–
Cc1nn(CC(=O)N2CCN(c3cccc(C(F)(F)F)c3)CC2)c(=O)c2cc3sccc3n12	-6.46% (inactive)	–
COc1ccc(/C=C/C(=O)c2cc(Br)ccc(=O)c2O)cc1	–	50.1 µM (active)
Oc1c(C=Nc2cccc3nsnc23)ccc2ccccc12	–	79.4 µM (active)

Structure (SMILES)	max response, negative = inhibition	Potency
COc1ccc(OC)c([C@H](O)CNC(=O)CN)c1	6.34% (inactive)	–
O=C1C(Cl)=C(Oc2ccccc2)C(=O)c2ccccc21	–	7.08 µM (active)
O=C(NCCCc1ccccc1)c1ccc2c(c1)sc1nc(-c3ccc(F)cc3)cn12	9.26% (inactive)	–
O=C(CN1CCOCC1)N/N=C/c1ccc(-c2ccc(Br)cc2)o1	13.8% (inactive)	–
O=C(NNC(=O)c1ccccc1O)c1ccccc1O	10.5% (inactive)	–
CCOc1ccc(NC(=O)Cn2c(C)ccc(C#N)c2=O)cc1	-0.0869% (inactive)	–
CC(C)CC(=O)NC(=S)Nc1cc(C(=O)O)ccc1Cl	-4.96% (inactive)	–
COc1cccc(NC(=O)CSC2=Nc3ccccc3C3=NC(CC(=O)NC4CCCCC4)C(=O)N23)c1 (configuration not stated)	1.75% (inactive)	–
CC(=O)N(C1=C(Cl)C(=O)c2ccccc2C1=O)c1ccc(C(=O)O)cc1	–	7.08 µM (active)
COc1ccc(NC(=O)CSc2nnc(-c3nnn(-c4ccc(F)cc4)c3C)o2)cc1	15.3% (inactive)	–
c1ccc2c(C[n+]3csc4ccccc43)cccc2c1	–	44.7 µM (active)
OCC(CO)NC1C[C@](O)(CO)[C@@H](O)[C@H](O)[C@H]1O (some centres not stated)	1.5% (inactive)	–
CCN(CCCNC(=O)c1cc2cc3cc(OC)ccc3nc2s1)c1ccccc1	-7.19% (inactive)	–
O=C(Nc1cccc2cccnc12)C(F)(F)F	3.86% (inactive)	–
CCn1c(SCC(=O)Nc2sc(C)c(C)c2C#N)nnc1C1CC1	1.75% (inactive)	–
CC(=O)N(c1ccc2oc(=O)sc2c1)S(=O)(=O)c1ccc(C)cc1	–	70.8 µM (active)
Cc1ccc(/C=N/NC(=O)CSc2nc3ccccc3o2)cc1	–	79.4 µM (active)
CCOC(=O)c1cc2c(=O)n3ccccc3nc2n(CC2CCCO2)c1=NC(=O)c1ccc(C(C)(C)C)cc1 (configuration not stated)	-4.97% (inactive)	–
O=c1c(O)c(Br)ccc2c(Br)c(O)c(O)c(O)c12	–	7.94 µM (active)
O=C(c1cccc(F)c1)N1CCC2(CCCN(Cc3ccncc3)C2)CC1	-10.4% (inactive)	–
CCCCCCCC1=Cc2ccc(F)cc2C(C(C(=O)OC)C(=O)OC)N1C(=O)OC (configuration not stated)	2.51% (inactive)	–
CCOC(OCC)OCC	-7.21% (inactive)	–
COc1cccc(Cn2c(=O)c(-c3ccccc3)nc3cnc(OC)nc32)c1	-7.36% (inactive)	–

Structure (SMILES)	max response, negative = inhibition	Potency
CCOC(=O)c1cc(NC(=O)c2ccc(F)cc2)c(=O)n2c1oc1ccccc12	4.45% (inactive)	–
CCOc1ccc(NC(=O)c2c(NC(=O)Cc3ccccc3)sc3c2CCCCC3)cc1	–	17.8 µM (active)
CC1CCN(C(=S)c2cccc([N+](=O)[O-])c2)CC1	9.7% (inactive)	–
CC1=Nc2cc(C(=O)N3CCC(C)CC3)ccc2Sc2ccc(Cl)cc21	-2.31% (inactive)	–
CCN1CCN(c2cc(C)c3cc(NC(=O)c4cc(Cl)ccc4OC)ccc3n2)CC1	-8.13% (inactive)	–
O=C(Nc1ccc2ccccc2c1[N+](=O)[O-])c1ccccc1	-2.31% (inactive)	–
O=C(NNC(=O)c1ccc2ccccc2c1)c1ccc(Cl)cc1	18.2% (inactive)	–
O=S(=O)(Nc1cccc2cccnc12)c1cccc2cccnc12	-4.84% (inactive)	–
Cc1cccc(-c2nc(SCc3ccc(Br)cc3)n3[nH]c(=O)cc3n2)c1	11.8% (inactive)	–
CCC(CC)c1nnc(NC(=O)C2CCN(C(=O)c3ccco3)CC2)s1	–	89.1 µM (active)
Cc1ccc2nc(CNC(=O)c3ccccc3)[nH]c2c1	11.1% (inactive)	–
Cc1ccc(-n2cnc3cc(C(=O)NCCC4=CCCCC4)ccc32)cc1Cl	-3.42% (inactive)	–
O=C(Nc1cccc(F)c1)c1cc(-c2ccco2)nc2ccccc12	-14.8% (inactive)	–
Cc1cc(NC(=O)CSc2ncc(C(=O)Nc3ccc(Cl)cc3)c(=O)n2C)no1	4.19% (inactive)	–
Cn1cccc1/C=C1\SC(=S)N(NC(=O)c2ccc(Cl)cc2)C1=O	-22.2% (inactive)	–
CC[C@]1([C@H]2O[C@@H]([C@@H]3O[C@](O)(CO)[C@@H](C)C[C@H]3C)C[C@H]2C)CC[C@@H]([C@]2(C)CC[C@@]3(C[C@@H](O)[C@@H](C)[C@@H]([C@H](C)[C@H](OC)[C@H](C)C(=O)O)O3)O2)O1	3.44% (inactive)	–
CCOC(=O)C1=NOC(Cn2cc(C(C)=O)c(=O)[nH]c2=O)C1 (configuration not stated)	1.11% (inactive)	–
N#Cc1c(-c2ccccc2)nc(SCc2cccc(C(F)(F)F)c2)[nH]c1=O	–	79.4 µM (active)
NCCCNCCCCN(CCCN)/[N+]([O-])=N/O	8.85% (inactive)	–
O=C(Nc1ccc(N2CCOCC2)cc1)c1ccc(-c2ccccc2[N+](=O)[O-])o1	-16.6% (inactive)	–
O=C1NC(c2ccc(-c3ccccc3[N+](=O)[O-])o2)C(C(=O)c2ccc(Cl)cc2)C(O)(C(F)(F)F)N1 (configuration not stated)	-20.1% (inactive)	–
O=C(NC1=CC(=O)c2ccccc2C1=O)c1ccccc1	–	11.2 µM (active)
CCN1C(=O)c2ccccc2Sc2ccc(NC(=O)Cc3ccc(OC)cc3)cc21	7.46% (inactive)	–
